Values joined by “and” are separate entries in the source; they are usually repeats but may differ in a detail not shown here. Equal entries are not always repeated. The campaign covered roughly 360,000 compounds. About 17,000 (4.7%) were called active. Roughly 5% stayed inconclusive and do not appear here. Cut-off read from the data, not from the text of the source: active = activity change below about -50%; inconclusive = mostly about -30% to -49%; inactive = weaker than that. The sample as a whole holds a higher share of actives than the screen did.
% is set by controls: 0 for no effect and ±100 for the full control effect.

This assay is described as follows: qHTS for Inhibitors of Inflammasome Signaling: IL-1-beta AlphaLISA Primary Screen. As to conditions: THP-1 LPS/ATP IL-1B secretion, 16 h; at 57.5 µM, stronger effect = lower value. In short, it runs like this:
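Secreted IL-1B measured by AlphaLISA bead assay after 16 h compound exposure of THP-1 cells; compounds (final up to 57.5 uM) added 1 h before LPS (250 ng/mL) and ATP (1.25 mM) stimulation; lower signal means less secretion.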
In general terms: In qHTS, concentration-response curves come from the screen itself.
As for `Cc1cc(Cl)ccc1N1C(=O)CC(SCCC(=O)O)C1=O` (centres undefined), the activity change is 9.22% (inactive).

Take `COc1ccc(OC)c(CN2C(=O)CCC2(C)c2nnnn2Cc2ccccc2)c1` (centres undefined): the activity change was 0% (inactive).

As for `CCOc1ccc(NC(=O)CN(C)C(=O)CSc2ccccc2)cc1OCC`, the activity change was 5.24% (inactive).

Turning to `CC(C)c1cc(C(=O)NC2CCCCCC2)c2ccccc2n1`, the activity change was 0.331% (inactive).

With `CC1CCC(C(C)C)C(=O)/C1=C\c1ccc(NC(=O)CCC(=O)O)cc1` (centres undefined), the activity change was 0% (inactive).

Consider `Cc1nn(C)cc1S(=O)(=O)N1CCN(c2ccc(F)cc2)CC1`, for which the activity change is 1.55% (inactive).

For `CCc1nc2c(OCc3ccc(C(F)(F)F)cc3)cccn2c1N(C)C(=O)CC(C)C`, the activity change was -8.97% (inactive).

For the compound `O=S1(=O)CCC(NC(=S)SCc2ccccc2Br)C1` (centres undefined), the activity change was -69% (active).

On to `Cc1sc2ncnc(N3CCC(C(=O)NNC(=O)c4ccc(F)cc4)CC3)c2c1C`, for which the activity change was -23.3% (inactive).

In the case of `COc1cccc(OCC(=O)NCCS(=O)(=O)N2CCN(c3ccccc3)CC2)c1`, the activity change is 21% (inactive).

Turning to `Cc1nn(-c2ccccc2)c(-n2cccc2)c1C(=O)O`, the activity change was 20.3% (inactive).

`CCCCCNC(=O)C1C(=O)Nc2ccccc2C(=O)N1C(C)(C)C` (centres undefined): the activity change was 6.47% (inactive).

Regarding `COc1ccc(C(C(=O)NCc2ccccc2)N(Cc2cccs2)C(=O)c2cnccn2)cc1` (centres undefined), the activity change is 3.36% (inactive).

Turning to `N#C/C(=C/c1cccc([N+](=O)[O-])c1)c1nnc2n1CCCCC2`, the activity change is -112% (active).

For the compound `Cn1c(CCNS(=O)(=O)c2ccc(F)cc2)nnc1SCc1cccnc1`, the activity change is 22.3% (inactive).

For `CSc1ncc(Cl)c(C(=O)Nc2cc(C)ccc2C)n1`, the activity change was 25.6% (inactive).

Regarding `CCCCC(O)C1=C[N+](=O)CC=C1` (centres undefined), the activity change is -4.88% (inactive).

With `CCN(C(=O)CSc1ncnc2c1cnn2-c1ccccc1)C1CCS(=O)(=O)C1` (centres undefined), the activity change was -60.6% (active).

On to `Nc1[nH]c(C(=O)c2ccccc2)c(-c2ccc(Br)cc2)c1C(=O)NC1CC1`, for which the activity change is 12% (inactive).

With `CCc1ccccc1OCC(=O)Nc1nnc(C2CC2)s1`, the activity change was -16.9% (inactive).

Regarding `Cc1c(NC(=O)C(C)OC(=O)c2ccccc2O)c(=O)n(-c2ccccc2)n1C` (centres undefined), the activity change was 2.66% (inactive).

On to `CCOC(=O)C1(CCOC)CCN(Cc2ccc(C(=O)OC)cc2)CC1`, for which the activity change was 4.83% (inactive).

For the compound `Cc1cccc(C(=O)C(O)(c2ccccc2)C2CCCCC2=O)c1` (centres undefined), the activity change is 16.6% (inactive).

Consider `Cc1c(C(=O)NCC2CC2)sc(=O)n1Cc1cccc(F)c1`, for which the activity change is -16.4% (inactive).

On to `CS(=O)(=O)/C(C#N)=C/c1cccn1S(=O)(=O)c1ccc([N+](=O)[O-])cc1`, for which the activity change was -25.1% (inactive).

Turning to `COc1cccc(-n2nc(C(=O)N3CCN(Cc4ccccc4)CC3)c3ccccc3c2=O)c1`, the activity change is -16.4% (inactive).

Turning to `CCCc1nc2c3ccccc3ccn2c1Cc1ccccc1C(F)(F)F`, the activity change was 17.7% (inactive).

Regarding `CCC(CO)Oc1cc(NC(=O)c2cccc(F)c2)c2ncn(C(C)C)c2c1` (centres undefined), the activity change was -4.82% (inactive).

In the case of `CCCCNC(=O)C[C@@H]1C[C@@]2(C(=O)OCC)CCC=C2N(Cc2cccc3ccccc23)C1=O`, the activity change was -0.516% (inactive).

Turning to `COc1cc(/C=C/C2=CC(C)(C)NC(=S)N2)cc(OC)c1OC`, the activity change is -71.3% (active).

For the compound `Cc1ccc(C2C(C#N)C(C#N)N3CCCN23)cc1` (centres undefined), the activity change was 0.442% (inactive).

`COc1ccc(S(=O)(=O)N2CCc3ccccc32)cc1C(=O)Nc1cc(S(C)(=O)=O)ccc1Cl`: the activity change is 47.6% (inactive).

Take `O=S1(=O)CCN(C2CCCCCCCCCCC2)CC1`: the activity change is 26.7% (inactive).

For the compound `CCN1/C(=C/C(=S)Nc2ccccc2)Sc2ccccc21`, the activity change is -101% (active).

Consider `CCn1cc(C(=O)NCCCN2CCCCCC2)c(=O)c2cc(S(=O)(=O)N3CCc4ccccc4C3)ccc21`, for which the activity change was -60.8% (active).

As for `Cc1ccc(-c2nc3ccc(Br)cn3c2Cc2ccccc2C(F)(F)F)cc1`, the activity change is 16.5% (inactive).

Take `CCn1c(=S)[nH]c2cc(S(=O)(=O)N3CCOCC3)ccc21`: the activity change is 46.6% (inactive).

As to `CCOC(=O)C1(CCOC)CCN(Cc2cc3ccccc3s2)CC1`, the activity change was -8.97% (inactive).

With `O=C(NNC(=O)c1ccc2ccccc2c1)c1ccc(Cl)cc1`, the activity change is -7.64% (inactive).

Turning to `Cn1nc(-c2ccccc2)c2cc([N+](=O)[O-])ccc21`, the activity change is -13.7% (inactive).

For the compound `CCOc1ccc(NC(=O)c2ccc(NC(=O)C3CCCO3)cc2)cc1` (centres undefined), the activity change is -7.47% (inactive).

On to `CC(/C=N/NC(=O)c1cc(-c2ccc3ccccc3c2)n[nH]1)=C\c1ccco1`, for which the activity change was -29.4% (inactive).

Turning to `CCOc1ccc(C(C)C)cc1S(=O)(=O)n1nc(C)cc1C`, the activity change was 0% (inactive).

Turning to `CCn1c(C)cc(=O)cc1-c1ccc(Cl)cc1`, the activity change is 12.5% (inactive).

Consider `Cc1ccc(-c2csc(NC3OC(=O)c4ccccc43)n2)cc1` (centres undefined), for which the activity change is -99% (active).

Turning to `CCOc1ccc2nc(N3CCCN(C(=O)Nc4ccccc4C)CC3)c(C#N)cc2c1`, the activity change was -14.3% (inactive).

With `COc1ccc(NC(=O)N(C)C[C@@H]2OCc3cn(nn3)CCCC(=O)N([C@H](C)CO)C[C@H]2C)c(OC)c1`, the activity change is 9.8% (inactive).

As for `CCOc1ccc(S(=O)(=O)Nc2nccs2)cc1`, the activity change is -1.81% (inactive).

For `COc1ccc(C2NC(=O)c3ccccc3N2)cc1` (centres undefined), the activity change was -24.2% (inactive).

Take `CSc1cccc(NC(=S)N(Cc2ccccc2)Cc2ccccn2)c1`: the activity change was -6.44% (inactive).

Take `CCOc1cc(/C=N/NC(=O)c2c(C)nc3ccc(Cl)cn23)ccc1O`: the activity change is 11.7% (inactive).

For `CCOc1nc(OCC)nc(-n2cc(-c3ccccc3)nn2)n1`, the activity change was -60.1% (active).

For `NS(=O)(=O)c1ccc(CCNC(=O)CNC(=O)Cc2ccccc2)cc1`, the activity change is 12.6% (inactive).

With `COc1ccc(-c2nc3cnccn3c2NC2CCCCC2)cc1-c1cccc(Cl)c1`, the activity change was -76.6% (active) and -52.7% (active).

`CC(C)(C)NC(=O)c1cc(NC(=O)c2ccco2)cc(NC(=O)c2ccco2)c1`: the activity change was 3.33% (inactive).

For the compound `COc1cc2c(cc1OC)C(Cc1cc(OC)c(OC)cc1[N+](=O)[O-])=NCC2`, the activity change was -58.9% (active).

As for `O=C(OCC(=O)N1CCCCCC1)c1cccc(Cl)c1Cl`, the activity change was 9.58% (inactive).

Consider `C[C@H](CO)N1C[C@H](C)[C@H](CN(C)C(=O)Nc2ccc3c(c2)OCO3)Oc2ncc(Br)cc2C1=O`, for which the activity change is -12.4% (inactive).

For `C[C@@H]1CN([C@@H](C)CO)S(=O)(=O)c2ccc(-c3ccc(C(=O)N(C)C)cc3)cc2O[C@@H]1CN(C)Cc1ccccc1C(=O)O`, the activity change is 23.1% (inactive).

These data come from PubChem BioAssay AID743279 (National Center for Advancing Translational Sciences (NCATS), 2014).
